Reference: PubChem BioAssay (NCATS)
Results filed as inconclusive are left out. Active and inactive are the calls of the source. Calls follow the shape of the dose curve; as a rule, active = well fitted cell-killing curve with a large enough effect; inconclusive = small, poorly fitted or top-dose-only effect, or effect the other way; inactive = flat fitted curve, though single readings scatter. Where a SMILES comes first, the peptide text is derived from it.

Columns and labels:
Experiment in all cases: Primary qHTS to identify gynecologic anti-cancer compounds using libraries of approved drugs and bioactive compounds (AID 1345084); also: nearly all actives have a fitted effect of over 55% in size
Details in all cases: Gynecologic cancer cell panel viability, ATPlite luminescence, 48 h; series mostly up to 57.5 µM
PA-1 = tested on: PA-1
Outline: (§1)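 Cytotoxicity screen measuring ATP content by luciferase luminescence. Each compound is applied at five concentrations for 48 h at 37 C with 5% CO2.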

SKOV3 = tested on: SKOV3
Outline: as §1

Tov-21-G = tested on: Tov-21-G
Outline: as §1

Tov112D = tested on: Tov112D
Outline: as §1
% is scaled to controls: 0 for no effect and ±100 for the full control effect.

C=C1CC/C=C(/CO)C(=O)C[C@@H]2[C@@H]1C[C@@]2(C)COC(C)=O
inactive: Potency (PA-1) | Potency (SKOV3) | Potency (Tov-21-G) | Potency (Tov112D)

N#Cc1cc(-c2n[nH]c(-c3ccncc3)n2)ccn1
inactive: Potency (PA-1) | Potency (SKOV3) | Potency (Tov-21-G) | Potency (Tov112D)

CC(C)C(O)(CO)CCO[C@@H]1O[C@H](CO[C@H]2OC[C@](O)(CO)[C@H]2O)[C@@H](O)[C@H](O)[C@H]1O (some centres not stated)
inactive: Potency (PA-1) | Potency (SKOV3) | Potency (Tov-21-G) | Potency (Tov112D)

C[C@@H]1CC2OC(=O)C3=C2C(CCC3O)[C@@]12C[C@@H](c1ccoc1)OC2=O (some centres not stated)
inactive: Potency (PA-1) | Potency (SKOV3) | Potency (Tov-21-G) | Potency (Tov112D)

CCC(C)C(=O)OC[C@H]1O[C@H](O[C@H]2O[C@H](CO)[C@@H](O)[C@H](O)[C@H]2O)[C@H](O)[C@@H](O)[C@@H]1O (some centres not stated)
inactive: Potency (PA-1) | Potency (SKOV3) | Potency (Tov-21-G) | Potency (Tov112D)

CC(C)=CCC[C@](C)(O[C@@H]1O[C@H](CO)[C@@H](O)[C@H](O)[C@H]1O)[C@H]1CC[C@]2(C)[C@@H]1[C@H](O)CC1[C@@]3(C)CC[C@H](O)C(C)(C)C3[C@@H](O[C@@H]3O[C@H](CO)[C@@H](O)[C@H](O)[C@H]3O[C@@H]3O[C@@H](C)[C@H](O)[C@@H](O)[C@H]3O)C[C@]12C (some centres not stated)
inactive: activity change, negative = cytotoxicity (PA-1) 24.4% [at 11.6 µM] | activity change, negative = cytotoxicity (SKOV3) 18.8% [at 11.6 µM] | activity change, negative = cytotoxicity (Tov-21-G) -0.988% [at 11.6 µM] | activity change, negative = cytotoxicity (Tov112D) 2.74% [at 11.6 µM]

CC1(C(=O)O)CCCC2(C)C3CC4C5CC3(CCC12)CC45C (configuration not stated)
inactive: Potency (PA-1) | Potency (SKOV3) | Potency (Tov-21-G) | Potency (Tov112D)

O=C(Nc1cc(-c2ccccc2)nn1-c1ccccc1)c1ccc([N+](=O)[O-])cc1
inactive: Potency (PA-1) | Potency (SKOV3) | Potency (Tov-21-G) | Potency (Tov112D)

Cc1occc(=O)c1O[C@@H]1O[C@H](COC(=O)CC(C)(O)CC(=O)O)[C@@H](O)[C@H](O)[C@H]1O (some centres not stated)
inactive: Potency (PA-1) | Potency (SKOV3) | Potency (Tov-21-G) | Potency (Tov112D)

O=C(/C=C/c1ccc(O)cc1)OC[C@H]1O[C@@H](O/C(=C\c2ccccc2)C(=O)O)[C@H](O)[C@@H](O)[C@@H]1O
inactive: Potency (PA-1) | Potency (SKOV3) | Potency (Tov-21-G) | Potency (Tov112D)

OC[C@@]1(O)CO[C@H](OC[C@H]2O[C@@H](OC(CCCCc3ccc(O)cc3)CCc3ccc(O)cc3)[C@H](O)[C@@H](O)[C@@H]2O)[C@@H]1O (some centres not stated)
inactive: Potency (PA-1) | Potency (SKOV3) | Potency (Tov-21-G) | Potency (Tov112D)

COC(=O)C1=CO[C@@H](O[C@@H]2O[C@H](CO)[C@@H](O)[C@H](O)[C@H]2O)[C@@H]2C(CO)=CC[C@H]12
inactive: Potency (PA-1) | Potency (SKOV3) | Potency (Tov-21-G) | Potency (Tov112D)

C=C1CC[C@@]2(OC1)O[C@H]1CC3[C@@H]4CC=C5C[C@@H](O)C[C@@H](O[C@@H]6OC[C@H](O)[C@H](O)[C@H]6O[C@@H]6O[C@@H](C)[C@H](O)[C@@H](O)[C@H]6O)[C@]5(C)C4CC[C@]3(C)[C@H]1[C@@H]2C (some centres not stated)
inactive: Potency (PA-1) | Potency (SKOV3) | Potency (Tov-21-G) | Potency (Tov112D)

CC(=O)OC1CCC2(C)C(CCC3(C)C2CC=C2C4CC(C)(C)CCC4(C)CCC23C)C1(C)C(=O)O (configuration not stated)
inactive: Potency (PA-1) | Potency (SKOV3) | Potency (Tov-21-G) | Potency (Tov112D)

C/C=C(\C)C(=O)OC[C@H]1O[C@@H](O[C@H]2[C@@H](O[C@H]3O[C@H](COC(=O)/C(C)=C/C)[C@@H](O)[C@H](O)[C@H]3O[C@@H]3O[C@H](COC(=O)/C(C)=C/C)[C@@H](O)[C@H](OC(=O)/C(C)=C/C)[C@H]3O)O[C@H](COC(=O)/C(C)=C/C)[C@@H](O)[C@@H]2O)[C@H](O)[C@@H](O)[C@@H]1O
inactive: activity change, negative = cytotoxicity (PA-1) 0.401% [at 11.6 µM] | activity change, negative = cytotoxicity (SKOV3) -1.49% [at 11.6 µM] | activity change, negative = cytotoxicity (Tov-21-G) -1.7% [at 11.6 µM] | activity change, negative = cytotoxicity (Tov112D) 6.68% [at 11.6 µM]

COc1cc(C(C)=O)ccc1O[C@@H]1O[C@H](CO)[C@@H](O)[C@H](O)[C@H]1O
inactive: Potency (PA-1) | Potency (SKOV3) | Potency (Tov-21-G) | Potency (Tov112D)

C/C=C(/C)C(=O)O[C@@H]1C[C@@H](OC(=O)/C(C)=C\C)[C@@]2(C)C3C(=O)C=C(C)C2C3C1(C)C
inactive: Potency (PA-1) | Potency (SKOV3) | Potency (Tov-21-G) | Potency (Tov112D)

CCC1(O)CC2c3cc(OC)c(OC)cc3CCN2CC1CC(C)C (configuration not stated)
inactive: Potency (PA-1) | Potency (SKOV3) | Potency (Tov-21-G) | Potency (Tov112D)

C/C1=C\CC(C)(C)/C=C/C/C(C(=O)O)=C/CC1
inactive: Potency (PA-1) | Potency (SKOV3) | Potency (Tov-21-G) | Potency (Tov112D)

CC(=O)OC1CC(C(C)(C)O)OC2CCC3(C)OC4=C(C(=O)C=C5C(C)C(OC(C)=O)C6(C)C(C)OC546)C(O)C3C12C (configuration not stated)
inactive: Potency (PA-1) | Potency (SKOV3) | Potency (Tov-21-G) | Potency (Tov112D)

O=C(O)[C@H]1Cc2ccccc2CN1
inactive: activity change, negative = cytotoxicity (PA-1) 3.48% [at 6.55 µM] | activity change, negative = cytotoxicity (SKOV3) 14.2% [at 6.55 µM] | activity change, negative = cytotoxicity (Tov-21-G) 4.78% [at 6.55 µM] | activity change, negative = cytotoxicity (Tov112D) 19.2% [at 6.55 µM]

COc1ccc(/C=C/C(=O)O[C@@H]2[C@@H](OC(C)=O)[C@@H](OC(C)=O)[C@H](O[C@H]3[C@@H]4C=CO[C@@H](O[C@@H]5O[C@H](CO)[C@@H](O)[C@H](O)[C@H]5O)[C@@H]4[C@@]4(CO)O[C@@H]34)O[C@H]2C)cc1
inactive: Potency (PA-1) | Potency (SKOV3) | Potency (Tov-21-G) | Potency (Tov112D)

CC(O)CCc1ccc(O[C@@H]2O[C@H](CO)[C@@H](O)[C@H](O)[C@H]2O)cc1 (some centres not stated)
inactive: Potency (PA-1) | Potency (SKOV3) | Potency (Tov-21-G) | Potency (Tov112D)

CCN(CCN(C)C)C(=O)CNCc1cc(C(N)=O)ccn1
inactive: Potency (PA-1) | Potency (SKOV3) | Potency (Tov-21-G) | Potency (Tov112D)

C/C(=C\CCC(C)CCO)C(=O)OC[C@H]1O[C@@H](O[C@@H]2OC=C(C(=O)O)[C@H]3CC[C@](C)(O)[C@@H]23)C(O)[C@@H](O)C1O (some centres not stated)
inactive: Potency (PA-1) | Potency (SKOV3) | Potency (Tov-21-G) | Potency (Tov112D)

O=C(O)C(Cc1ccccc1)NC(=O)C1CCCN1 (stereo not drawn) (H-Pro-Phe-OH; configuration not given here)
inactive: Potency (PA-1) | Potency (SKOV3) | Potency (Tov-21-G) | Potency (Tov112D)

CC(/C=C/C=C(\C)C(=O)O[C@@H]1O[C@H](CO[C@@H]2O[C@H](CO)[C@@H](O)[C@H](O)[C@H]2O)[C@@H](O)[C@H](O)[C@H]1O)=C\C=C\C=C(C)\C=C\C=C(/C)C(=O)O[C@@H]1C[C@](O)(C(=O)O)C[C@@H](O)[C@H]1OC(=O)/C=C/c1ccc(O)c(O)c1
inactive: activity change, negative = cytotoxicity (PA-1) -12.7% [at 11.6 µM] | activity change, negative = cytotoxicity (SKOV3) 3.61% [at 11.6 µM] | activity change, negative = cytotoxicity (Tov-21-G) 0.602% [at 11.6 µM] | activity change, negative = cytotoxicity (Tov112D) -1.9% [at 11.6 µM]

C/C=C1/[C@H](O[C@@H]2O[C@H](CO)[C@@H](O)[C@H](O)[C@H]2O)OC=C(C(=O)OC)[C@H]1CC(=O)OCCc1ccc(OC(=O)C[C@@H]2C(C(=O)OC)=CO[C@@H](O[C@@H]3O[C@H](CO)[C@@H](O)[C@H](O)[C@H]3O)/C2=C/C)cc1
inactive: activity change, negative = cytotoxicity (PA-1) 1.32% [at 11.6 µM] | activity change, negative = cytotoxicity (SKOV3) 0% [at 11.6 µM] | activity change, negative = cytotoxicity (Tov-21-G) 4.28% [at 11.6 µM] | activity change, negative = cytotoxicity (Tov112D) 11.9% [at 11.6 µM]

CNc1nc(Nc2cn(C(C)(C)C#N)nc2C)ncc1C(F)(F)F
inactive: Potency (PA-1) | Potency (SKOV3) | Potency (Tov-21-G) | Potency (Tov112D)

O=C(O)CCc1ccc(NCc2cccc3c2CCCN3CCOc2ccccc2)cc1F
inactive: Potency (PA-1) | Potency (SKOV3) | Potency (Tov-21-G) | Potency (Tov112D)

CC(=O)/C=C/C1(O)C(C)CC(O[C@@H]2O[C@H](CO)[C@@H](O)[C@H](O)[C@H]2O)CC1(C)C (some centres not stated)
inactive: Potency (PA-1) | Potency (SKOV3) | Potency (Tov-21-G) | Potency (Tov112D)

COc1cc(C(C)=O)ccc1O[C@@H]1O[C@H](CO[C@@H]2OC[C@@H](O)[C@H](O)[C@H]2O)[C@@H](O)[C@H](O)[C@H]1O
inactive: Potency (PA-1) | Potency (SKOV3) | Potency (Tov-21-G) | Potency (Tov112D)

CC1OC(OC2CCC3(C)C(CCC4(C)C3C=CC35OCC6(CCC(C)(C)CC63)CCC45C)C2(C)CO)C(OC2OC(CO)C(O)C(O)C2O)C(O)C1OC1OC(CO)C(O)C(O)C1O (configuration not stated)
inactive: activity change, negative = cytotoxicity (PA-1) 5.66% [at 11.6 µM] | activity change, negative = cytotoxicity (SKOV3) 6.92% [at 11.6 µM] | activity change, negative = cytotoxicity (Tov-21-G) 3.71% [at 11.6 µM] | activity change, negative = cytotoxicity (Tov112D) 11.6% [at 11.6 µM]

COc1cn(-c2ccc(-n3cccn3)cc2F)nc(-c2ccnn2-c2ccccc2)c1=O
inactive: Potency (PA-1) | Potency (SKOV3) | Potency (Tov-21-G) | Potency (Tov112D)

C[C@@H]1O[C@@H](O[C@H]2[C@@H]3C=CO[C@@H](O[C@@H]4O[C@H](CO)[C@@H](O)[C@H](O)[C@H]4O)[C@@H]3[C@@]3(CO)O[C@@H]23)[C@H](OC(=O)/C=C/c2ccc(O)cc2)[C@H](O)[C@H]1O
inactive: Potency (PA-1) | Potency (SKOV3) | Potency (Tov-21-G) | Potency (Tov112D)

OCC1=C[C@@H](O)[C@@H]2C=CO[C@@H](O[C@@H]3O[C@H](CO)[C@@H](O)[C@H](O)[C@H]3O)[C@H]12
inactive: Potency (PA-1) | Potency (SKOV3) | Potency (Tov-21-G) | Potency (Tov112D)

CC(C)(O)C1CCC2(C)CCCC(C)(O)C2C1 (configuration not stated)
inactive: Potency (PA-1) | Potency (SKOV3) | Potency (Tov-21-G) | Potency (Tov112D)

CC1(C)C2CC[C@@]34CC(CC[C@H]3[C@]2(C)CC[C@@H]1O[C@@H]1O[C@H](CO)[C@@H](O)[C@H](O)[C@H]1O)[C@](C)(O)C4 (some centres not stated)
inactive: Potency (PA-1) | Potency (SKOV3) | Potency (Tov-21-G) | Potency (Tov112D)

NC(Cc1c[nH]c2ccc(O)cc12)C(=O)O (configuration not stated)
inactive: Potency (PA-1) | Potency (SKOV3) | Potency (Tov-21-G) | Potency (Tov112D)

CC[C@H](NC(=O)c1c(O)c(-c2ccccc2)nc2ccccc12)c1ccccc1
inactive: Potency (PA-1) | Potency (SKOV3) | Potency (Tov-21-G) | Potency (Tov112D)

NC1Nc2ccccc2C1(N)CC1NC(=O)C(Cc2ccccc2)NC(=O)C(Cc2ccccc2)NC1=O (configuration not stated)
inactive: Potency (PA-1) | Potency (SKOV3) | Potency (Tov-21-G) | Potency (Tov112D)

COc1ccc(S(=O)(=O)Nc2nc(-c3cccc([N+](=O)[O-])c3)cs2)cc1OC
inactive: Potency (PA-1) | Potency (SKOV3) | Potency (Tov-21-G) | Potency (Tov112D)

C[C@@H]1O[C@@H](OC(=O)Cc2ccccc2)[C@H](O)[C@H](O)[C@H]1O
inactive: Potency (PA-1) | Potency (SKOV3) | Potency (Tov-21-G) | Potency (Tov112D)
